# Assay outcomes: PubChem BioAssay, National Center for Advancing Translational Sciences (NCATS)
# The full list was thinned out, with hits kept by preference.
# Pf Dd2 growth: inhibitors of Plasmodium falciparum Dd2 growth; P. falciparum Dd2 growth, SYBR Green, 72 h; 120,000 tested, 4.3% active; AID 1347417; Potency, µM (titrated, usually from 28.9 µM), inactives show top-dose activity, negative = inhibition, actives largely listed as inhibitors; active means well fitted inhibition curve with a large enough effect;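 further: plate controls were DMSO vehicle for no effect and reference drug for full effect; nearly all actives have a fitted effect of over 65% in size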
#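 Infected erythrocytes (Dd2, 0.3% parasitemia, 2.5% hematocrit final) are added to compound in RPMI-1640/Albumax II medium, grown 72 h at 37C in low oxygen, then lysed with saponin/Triton-X containing SYBR Green and read by fluorescence.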
# * marks the source's active call; other numbers are inactive results; i = inactive; [ ] = remark or other dose. Potency means the concentration at half of the fitted maximal effect.
SMILES,Pf Dd2 growth
Cc1oc(-c2ccc(Cl)cc2)nc1CN1C(=O)CN=C(c2ccccc2)c2ccccc21,4%
NCC(=O)N1CCC(N2CCCC(C(=O)NCc3ccccc3)C2)CC1 (stereo not given),-7%
Cc1oc2ccn(Cc3ccc(F)cc3)c(=O)c2c1C(=O)NC1CCCCCC1,-25%
COc1ccc(S(=O)(=O)N2CC[C@H]3NC(=O)N(c4ccc(C)cc4)C(=O)[C@H]32)cc1,-23%[44.1 µM]
COc1ccc(NC(=O)Cn2c(=O)n(-c3cccc(C)c3)c(=O)c3c2cc(C)n3C)c(OC)c1,-29%
O=C(C1CCC1)N1CCC2(CC1)CC(N(Cc1ccc(F)cc1)C1CC1)CCO2 (stereo not given),i
O=C(NCC(c1ccc2c(c1)OCO2)N1CCN(c2ccc(F)cc2)CC1)c1cccc([N+](=O)[O-])c1 (stereo not given),-16%
CCc1csc(CNC(=O)C(CC)n2cc(C(C)=O)c3ccccc32)n1 (stereo not given),-8%
O=S(=O)(c1cccc(Cl)c1)c1nnn2c1nc(NC1CCCC1)c1sccc12,13µM*
CCOCCOC1CCN(C(=O)Cc2cccc(F)c2)CC1,20%
Cc1cccc(Cl)c1NC(=O)CN1C(=O)NC(c2ccc(Cl)cc2)C2=C1COC2=O (stereo not given),-16%
CCC(=O)C1=C(c2ccc(F)cc2)N(C(=O)CC)n2c(nnc2C2CCCCC2)S1,3.2µM*
COc1cccc(Nc2ccc3c(n2)C(C)(C(=O)NC(C)C)CN(C)C3)c1 (stereo not given),2.5µM*
CC(=O)C1=C(c2ccccc2)N(C(C)=O)n2c(nnc2C2CCCCC2)S1,1.1µM*
Cc1nonc1CC(=O)N1CCc2onc(-c3ccc(F)c(F)c3)c2C1,-7%
CCN1CC(CNc2nccc(-c3c(C)nn(C)c3C)n2)CC1=O (stereo not given),-2%
CC1=C[C@@H](CNC(=O)Nc2ccccc2)[C@H](C(C)C)C[C@H]1CC(=O)NCc1cccnc1,i
O=C(NC1CC(=O)N(c2cccc(F)c2)C1)c1ccc(S(=O)(=O)N2CCOCC2)cc1 (stereo not given),40%
COc1ccc(-c2nc3c(c(SCC(=O)Nc4ccccc4F)n2)Cc2cc(C)ccc2O3)cc1,19%
CC1=NOC2(CCN(Cc3ccc(C)cc3)CC2)C1,i
Cc1ccc(CN2CCn3nnc(CCC(=O)NCc4ccccc4)c3C2)o1,-16%
Cc1ccc2nc(-c3cccs3)c(Nc3ccc4c(c3)OCCO4)n2c1,16%
COCCOC1CN(C2CCN(C(=O)c3ccc(C)nc3)CC2)C12CCCCC2 (stereo not given),i
O=C(CN1C(=O)CCC1=O)N1CCCCCCn2c(nnc2-c2ccc(F)cc2)CC1,i
N#Cc1ccc(C(=O)N2CCOC[C@H](Oc3cnccn3)C2)cc1,27%[44.1 µM]
SMILES,Pf Dd2 growth
COC(=O)[C@@H]1Cc2c([nH]c3ccccc23)[C@H]2C[C@@H](NCCCn3ccnc3)C[C@@H](c3cccc(Cl)c3)N21,2.2µM*
O=C(NCc1cccnc1)c1nc(-c2ccccc2)cc2[nH]ccc12,i
Cc1ccc(Cn2c(C3CCN(C(=O)c4ccccc4Cl)CC3)n[nH]c2=O)cc1,-19%
CC(C)(C)n1nnnc1C1CC2(CCOCC2)C(=O)N1Cc1ccccc1 (stereo not given),-20%
COC1C(=O)N(C2CCN(C(=O)c3ccc(C)nc3)CC2)C12CCOCC2 (stereo not given),7%
CCOc1ccc(-c2cn3c(n2)sc2cc(C(=O)N4CCCC(C)C4)ccc23)cc1 (stereo not given),7.1µM*
CCOc1ccc(NC(=O)Cn2nc3n(c2=O)CCCCC3)cc1,27%
Cc1cnn(Cc2c(C(=O)N3C[C@@H](C(N)=O)[C@H](c4n[nH]c(C)n4)C3)noc2C)c1,-10%
CC1(C)[C@H](Cc2cc(COc3ccccc3)on2)C[C@@H]1NC(=O)C1CCC1,11µM*
CN1CCC(Cn2ccc3c(N4CCOCC4)nc(-c4cccc5[nH]ccc45)cc32)CC1,-25%[44.1 µM]
C=CCn1cc2c3c(cccc31)[C@H](CC(C)C)N[C@H](C(=O)NCc1ccccn1)C2,11µM*
COc1ccccc1N1CCN(S(=O)(=O)c2ccc(-c3coc(C)n3)cc2)CC1,41%
CC1=NS(=O)(=O)N(C)C=C1C(=O)OCc1nc(-c2cccs2)no1,6%
COc1cccc(N2CC(C(=O)NCC3CC3)NC2=O)c1 (stereo not given),9%[44.1 µM]
COc1cc(C)c(CN2CCCn3nc(C(=O)N4CCCC4)cc3C2)cc1C,-14%
COc1ccc2c(c1)OCC(CNC(=O)c1cc(-c3ccncc3)n[nH]1)C2 (stereo not given),13µM*
CC(C)CCN1CCC(Oc2ccc(C(N)=O)cn2)CC1,i
CCN1C(=O)Cc2ccccc2C1C(=O)NCc1ccc(C)cc1 (stereo not given),-17%
COc1ccc(CCC(=O)NCCC2CCN(C(=O)Nc3cc(F)cc(F)c3)CC2)cc1,-18%
COCCC(=O)N1CC(c2nnc(-c3ccc(C)cc3)o2)C2(CCOCC2)C1 (stereo not given),16%
COc1ccc(C(=O)N2[C@@H]3CC[C@H]2CC(NC(=O)c2ccc(F)cc2)C3)c(OC)c1 (stereo not given in full),-17%
COCCNC(=O)c1cc(C2CC2)nc2c1c(C1CCCNC1)nn2C (stereo not given),12%
Cn1cccc1CN1CC[C@@H]2C(=O)NCCCCCCN(Cc3ccncc3)[C@@H]2C1,6.3µM*
Cc1ccccc1C(=O)NC1CCN(c2cc(-c3ccc(Cl)cc3)[nH]n2)CC1,i
CC(C)CNC(=O)N1CCCOCCNC(=O)[C@@H]2CCC[C@@H]21,34%
SMILES,Pf Dd2 growth
Cc1ccc(Cn2cc(-c3ccncc3)cc2C(=O)NCC2CC2)cc1,11µM*
Cc1nnc([C@H]2CCN(Cc3ccccc3)C2)o1,i
Cc1nc(CNC(=O)c2csc(-c3ccc(C(F)(F)F)cc3)n2)no1,2%
O=C(NCCc1ccc(Cl)cc1)c1nc(-c2ccc(Cl)cc2Cl)c2cnccn12,4.5µM*
Cc1cccc2sc(N(Cc3cccnc3)C(=O)CCc3ccccc3)nc12,4µM*
COc1ccc(Cn2c(=O)c3ccnn3c3ccc(C(=O)NCc4cccnc4)cc32)cc1,-35%
COc1ccc(CN2C(=O)c3oc4ccc(F)cc4c(=O)c3C2c2ccc(O)cc2)cc1 (stereo not given),-12%
CN(C)C(=O)c1cccnc1OC1CCNCC1,19%
O=C(Nc1ccc(F)cc1F)N[C@H]1C[C@H]2C(=O)NC[C@@H](CCC(=O)N3CCC(O)CC3)N2C1,4%
Cc1ccc(NC(=O)c2cc3nc(-c4ccccc4)cc(-c4ccccc4)n3n2)cc1,45%
CCC(=O)Oc1c(Sc2ccc(Cl)cc2)c(C)nn1-c1ccccc1,-22%
CCc1cccc(OCC(=O)Nc2ccc(S(=O)(=O)Nc3ncccn3)cc2)c1,0%
O=C(NCCC1=CCCN(CCCn2cccc2)C1)c1ccco1,i
CC(=O)NC1(C)CCN(Cc2ccccc2-c2ccccc2Oc2ccccc2)C1 (stereo not given),5µM*
COc1ccc(C(=O)N2CCC3(CC2)NC(=O)N(Cc2ccccc2)C3=O)cc1OC,i
O=C(NC(C(=O)N1CCCCC1)C1CCN(C(=O)c2ccccc2)CC1)c1ccccc1Cl (stereo not given),i
CCN1CCCC(CN2CCC(Oc3ccccc3OC)(C(=O)O)CC2)C1 (stereo not given),-3%
CN(C)Cc1ccc(-c2cc3c(ccn3Cc3ccncc3)c(N3CCOCC3)n2)cc1,11µM*
